{"source": "PubChem BioAssay (Tox21)", "note": "Activity calls are given as the source filed them. Where a call stands in place of a potency, no number is given. The call rests on the fitted dose curve. Potency means the concentration at half of the fitted maximal effect.", "data": [{"target": "Estrogen receptor (Homo sapiens) (UniProt P03372)", "sequence (P03372 whole entry, looked up)": "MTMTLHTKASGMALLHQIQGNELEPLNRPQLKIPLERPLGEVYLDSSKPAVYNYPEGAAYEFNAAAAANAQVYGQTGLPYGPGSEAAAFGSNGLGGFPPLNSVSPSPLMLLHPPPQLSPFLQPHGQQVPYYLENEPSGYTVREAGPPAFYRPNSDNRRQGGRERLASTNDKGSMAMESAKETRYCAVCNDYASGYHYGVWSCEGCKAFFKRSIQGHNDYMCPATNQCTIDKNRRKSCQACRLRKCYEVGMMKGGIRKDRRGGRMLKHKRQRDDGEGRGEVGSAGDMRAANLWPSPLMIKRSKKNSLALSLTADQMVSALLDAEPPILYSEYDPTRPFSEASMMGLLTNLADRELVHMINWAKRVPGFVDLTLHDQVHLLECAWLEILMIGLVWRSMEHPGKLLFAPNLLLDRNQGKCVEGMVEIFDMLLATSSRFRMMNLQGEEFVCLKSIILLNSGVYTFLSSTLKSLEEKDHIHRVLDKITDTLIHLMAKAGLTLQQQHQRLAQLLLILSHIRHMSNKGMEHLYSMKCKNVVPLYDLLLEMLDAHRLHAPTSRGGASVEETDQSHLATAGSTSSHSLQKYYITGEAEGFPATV", "assay": "qHTS assay to identify small molecule agonists of the estrogen receptor alpha (ER-alpha) signaling pathway in the presence of an antagonist (AID 1259383); further: nearly all actives have a fitted effect of over 15% in size", "details": "VM7Luc4E2 cells, ERE-luciferase, +ICI-182,780, 22 h; series mostly up to 92.4 µM", "excerpt": "National Center for Advancing Translational Sciences [NCATS] NIH Chemical Genomics Center [NCGC] U.S. Environmental Protection Agency [EPA] National Institutes of Environmental Health Sciences [NIEHS] National Toxicology Program [NTP] Assay overview: Estrogen receptor (ER), a member of nuclear hormone receptor plays an important role in development, metabolic homeostasis and reproduction. Two subtypes of ER, ER-alpha and ER-beta, have similar expression patterns with some uniqueness in both types. Endocrine disrupting chemicals (EDCs) and their interactions with steroid hormone receptors like ER causes disruption of normal endocrine function. Therefore, it is important to understand the effect of environmental chemicals in ER signaling pathway. For identifying ER agonists, VM7Luc4E2 cell line has been used in the current assay. VM7Luc4E2 cell line (provided by Denison MS, University of California) endogenously expresses full-length ER-alpha and is stably transfected with a plasmid containing four estrogen responsive elements (ERE) upstream of a luciferase reporter gene. This current screening for measuring luciferase reporter gene activity using VM7Luc4E2 cells against Tox21 10K library collection is a confirmation study on agonist mode screening in presence of ER-antagonist (ICI-182,780) at 10.0nM final concentration.\nAssay Protocol Summary: VM7Luc4E2 cells were cultured in phenol red free assay medium containing 10% charcoal stripped FBS for 5 days prior to the assay. The cells were dispensed at 4,000 cells in 4uL of assay medium per well into white wall/solid-bottom 1536-well plates (Corning Life Sciences, Corning, NY) using a Multidrop Combi (Thermo Fisher Scientific Inc., Waltham, MA) dispenser. After the assay plates were incubated at 37C and 5% CO2 for 24hr, 1uL of 10.0nM (final concentration) ICI-182,780 or assay buffer was added using two separate tips of Flying Reagent Dispenser (FRD, Aurora Discovery, San Diego, CA). Then 23nL of compounds dissolved in DMSO at 15 concentrations and positive controls or DMSO only was transferred to the assay plates by a Pintool station (Wako, San Diego, CA). The assay plates were incubated at 37C and 5% CO2 for 22hr. For luciferase read, 4uL/well ONE-Glo reagent (Promega Corporation, Madison, WI) was added to each well using FRD and after 30min incubation at room temperature, luminescence signal was measured on ViewLux plate reader (PerkinElmer, Shelton, CT).", "values": [{"smiles": "Cc1c([N+](=O)[O-])c(C)c([N+](=O)[O-])c(C(C)(C)C)c1[N+](=O)[O-]", "Potency": "inactive"}, {"smiles": "OCC(Br)CBr", "note": "(stereo not given)", "Potency": "inactive"}, {"smiles": "C=C(C)C(=O)[O][Sn]([CH2]CCC)([CH2]CCC)[CH2]CCC", "Potency": "inactive"}, {"smiles": "[F][Sn]([c]1ccccc1)([c]1ccccc1)[c]1ccccc1", "Potency": "inactive"}, {"smiles": "CC(C)(C)c1ccc(OP(=O)(Oc2ccccc2)Oc2ccccc2)cc1", "Potency": "inactive"}, {"smiles": "Nc1ccc(Cl)cc1C(=O)c1ccccc1F", "Potency": "inactive"}, {"smiles": "Cc1ccc([N+](=O)[O-])[c]2c1[O][Hg]2", "Potency": "inactive"}, {"smiles": "ClC(Cl)C(Cl)(Cl)Cl", "Potency": "inactive"}, {"smiles": "Cc1cc2c3c(c1)C(c1ccccc1)=N[C@@H](NC(=O)c1ccncc1)C(=O)N3CC2", "Potency": "inactive"}, {"smiles": "O=C(CCCCl)c1ccc(F)cc1", "Potency": "inactive"}, {"smiles": "c1ccc(Nc2ccc(Nc3ccccc3)cc2)cc1", "Potency": "54.3 µM (active)"}, {"smiles": "Cc1cccc(Cc2cnc[nH]2)c1C", "Potency": "inactive"}, {"smiles": "CC(Cc1ccccc1)N(C)Cc1ccco1", "note": "(stereo not given)", "Potency": "inactive"}, {"smiles": "ClSC(Cl)(Cl)Cl", "Potency": "inactive"}, {"smiles": "CC[C@]1(O)CC[C@H]2[C@@H]3CCC4=CCCC[C@@H]4[C@H]3CC[C@@]21C", "Potency": "0.0019 µM (active)"}, {"smiles": "CCOC(=O)CCN(SN(C)C(=O)Oc1cccc2c1OC(C)(C)C2)C(C)C", "Potency": "inactive"}, {"smiles": "Clc1ccc(C2(Cn3cncn3)OCCO2)c(Cl)c1", "Potency": "inactive"}, {"smiles": "CCC(C)Nc1c([N+](=O)[O-])cc(C(C)(C)C)cc1[N+](=O)[O-]", "note": "(stereo not given)", "Potency": "inactive"}, {"smiles": "Clc1ccc(C(Cl)(Cl)Cl)cc1Cl", "Potency": "inactive"}, {"smiles": "C=CC(=O)[O][Sn]([CH2]CCC)([CH2]CCC)[CH2]CCC", "Potency": "inactive"}, {"smiles": "COP(=S)(OC)Oc1ccc([N+](=O)[O-])c(C)c1", "Potency": "inactive"}, {"smiles": "BrCC(Br)(Br)Br", "Potency": "inactive"}, {"smiles": "COC(=O)N(OC)c1ccccc1COc1ccn(-c2ccc(Cl)cc2)n1", "Potency": "inactive"}, {"smiles": "CSC(=O)c1c(C(F)F)nc(C(F)(F)F)c(C(=O)SC)c1CC(C)C", "Potency": "inactive"}, {"smiles": "N#Cc1ccc(N(CC(N)=O)CC(F)(F)F)cc1C(F)(F)F", "Potency": "inactive"}, {"smiles": "CC(C)c1c(CN(C)C(C)Cc2ccccc2)n(C)n(-c2ccccc2)c1=O", "note": "(stereo not given)", "Potency": "inactive"}, {"smiles": "CCOP(=S)(NC(C)C)Oc1ccccc1C(=O)OC(C)C", "note": "(stereo not given)", "Potency": "inactive"}, {"smiles": "CCCCCCCc1ccc(O)cc1", "Potency": "inactive"}, {"smiles": "C=CCOC(=O)c1ccccc1N", "Potency": "inactive"}, {"smiles": "CN1[C@@H]2CC[C@H]1CC(O)C2", "note": "(stereo not given in full)", "Potency": "inactive"}, {"smiles": "O=C(O)[C@H](O)[C@@H](O)C(=O)O", "Potency": "inactive"}, {"smiles": "CCN1CCC2(CC1)COc1cc3c(cc12)N(C(=O)c1ccc(-c2ccc(-c4nnc(C)o4)cc2C)cc1)CC3", "Potency": "inactive"}, {"smiles": "CCO/N=C(\\CC)C1=C(O)CC(c2c(C)cc(C)cc2C)CC1=O", "note": "(stereo not given)", "Potency": "inactive"}, {"smiles": "CC(C)=CCN1CC[C@@]2(C)c3cc(O)ccc3C[C@@H]1[C@@H]2C", "Potency": "inactive"}, {"smiles": "C=CCBr", "Potency": "inactive"}, {"smiles": "CCN(CC)C(=O)N[C@@H]1C=C2c3cccc4[nH]cc(c34)C[C@@H]2N(C)C1", "Potency": "inactive"}, {"smiles": "O=S1(=O)OCC2C(CO1)C1(Cl)C(Cl)=C(Cl)C2(Cl)C1(Cl)Cl", "note": "(stereo not given)", "Potency": "inactive"}, {"smiles": "[O]=[Cr][O][Cr]=[O]", "Potency": "inactive"}, {"smiles": "Cc1ccccc1OP(=O)(Oc1ccccc1C)Oc1ccccc1C", "Potency": "inactive"}, {"smiles": "Cc1ccc2cc3c(ccc4ccccc43)c3c2c1CC3", "Potency": "inactive"}]}]}
